This excerpt belongs to a sample that is enriched for hits.
SF-1 inh – blocks the human nuclear receptor SF-1; hit rate 0.55% among 65,000; inhibition, % at 10 µM; Q13285; CHO-K1 Gal4-SF-1 LBD luciferase reporter;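 active = inhibition above the mean inhibition of all tested compounds plus 3 SD, cut at about 48% in these data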
Target sequence (Q13285 whole entry, looked up, the tested form may be a part): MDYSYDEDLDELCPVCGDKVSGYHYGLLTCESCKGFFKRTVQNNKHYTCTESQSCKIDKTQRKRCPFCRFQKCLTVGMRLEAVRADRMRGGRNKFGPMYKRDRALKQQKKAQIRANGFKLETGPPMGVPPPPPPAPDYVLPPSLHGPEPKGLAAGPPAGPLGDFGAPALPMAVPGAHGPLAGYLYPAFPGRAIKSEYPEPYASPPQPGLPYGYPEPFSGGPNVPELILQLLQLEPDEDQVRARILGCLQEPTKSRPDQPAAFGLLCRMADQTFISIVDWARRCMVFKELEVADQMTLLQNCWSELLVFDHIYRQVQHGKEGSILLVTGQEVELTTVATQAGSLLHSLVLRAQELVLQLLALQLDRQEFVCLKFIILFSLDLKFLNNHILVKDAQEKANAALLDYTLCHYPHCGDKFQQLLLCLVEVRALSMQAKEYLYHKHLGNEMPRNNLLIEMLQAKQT
Hits are given with their value; – = inactive.

SMILES	SF-1 inh
O=C(Cn1nc(Cc2cccnc2)c2ccccc2c1=O)NCc1ccc2c(c1)OCO2	–
O=C(Nc1ccc2c(c1)OCO2)c1ccc(COc2ccc3c(c2)CCC3)o1	–
CCc1ccc2[nH]cc(C(=O)N3CCCCCC3)c(=O)c2c1	–
CN(Cc1ccccc1)C(=O)CCCn1c(=O)[nH]c2cc(Cl)ccc2c1=O	–
O=C(NCc1nnc(SC/C=C/c2ccccc2)o1)c1ccco1	–
Cc1noc(C)c1COC(=O)c1cccnc1SCC(=O)Nc1ccc2c(c1)OCO2	–
COC(=O)c1cc(OC)c(OC)cc1NC(=O)CSc1nnnn1Cc1ccccc1	–
Cc1nnc(N2CCOCC2)c2ccccc12	–
O=C(OCc1c(F)cccc1Cl)c1cnccn1	–
O=C(CCSc1ccccc1)N1CCOCC1	–
O=C(OCC(=O)N1CCOCC1)C(c1ccccc1)c1ccccc1	–
COc1ccc(-c2noc(CCC(=O)NCCN3CCN(c4ccccc4F)CC3)n2)cc1	–
Cc1ccc2oc(=O)c3cnn(CC(=O)NCCCOC(C)C)c3c2c1	–
CCCCNC(=O)Cn1cnc2sc(C(=O)OCC)c(C)c2c1=O	–
Cc1cccn2c(=O)c3cc(C#N)c(=NC(=O)c4ccc5c(c4)OCO5)n(CC(C)C)c3nc12	–
O=C(O)Cc1ccc2[nH]c3ccc(CC(=O)O)cc3c2c1	–
CN(c1ccccc1)S(=O)(=O)c1ccc(C(=O)Nc2nnc(-c3ccc(F)cc3)o2)cc1	–
CCn1nnnc1-c1ccc(OC)c(S(=O)(=O)N2CCCCC2)c1	–
CCOC(=O)C(C)Oc1cccc2c(=O)n(CC(=O)NCc3ccc4c(c3)OCO4)ccc12 (stereo not drawn)	83
Cc1cc(Nc2ccccc2)n(-c2ccccc2)n1	–
Cn1c(SCC(=O)Nc2sc3c(c2C#N)CCC3)nnc1C1COc2ccccc2O1 (stereo not drawn)	–
C/C(Cl)=C\Cn1c(NCCc2ccccc2)nc2c1c(=O)n(C)c(=O)n2C	61.7
Cn1c(N)c(C(=O)CSc2nc3ccccc3n2-c2ccccc2)c(=O)n(C)c1=O	–
O=C(COc1ccc(F)cc1Br)N1CCc2ccccc21	–
CC1=C(C(=O)Nc2ccccn2)C(c2cccnc2)n2nnnc2N1 (stereo not drawn)	–
SMILES	SF-1 inh
O=C(Nc1ccc2oc(-c3ccccc3)nc2c1)c1cccnc1	–
COc1cc2c(cc1NC(=O)CSCC(=O)O)oc1ccccc12	–
O=C(c1ccc2c3c(cccc13)C(=O)N(O)C2=O)N1CCCCC1	66
CN(C)c1ccc(-c2nc3ccccc3n2C)cc1	59
Cc1cc(C)nc(-n2nc(C)cc2Nc2ccccc2)n1	–
C=CCSc1nncn1/N=C/c1ccc(OC)cc1	–
COc1ccc(N2CC(C(=O)Nc3ccc(N4CCOCC4)cc3)CC2=O)cc1 (stereo not drawn)	–
O=C(O)CCC(=O)N1CCN(c2cccc(Cl)c2)CC1	–
COc1cc(NS(=O)(=O)c2ccc(C)cc2)c2ncccc2c1	94
Cc1ccc2c(c1)NC(=O)C(CC(=O)NCCCN1CCN(c3cc(Cl)ccc3C)CC1)O2 (stereo not drawn)	–
CC(C)Sc1nnc(Nc2ccccc2)s1	–
Cc1occc1C(=O)Nc1ccc2c(c1)CCC2	–
COc1cc2nc(COc3ccc(C#N)cc3)n(CC#N)c(=O)c2cc1OC	–
Nc1nc(Cl)nc2c1ncn2[C@H]1C[C@H](O)[C@@H](CO)O1	79
Brc1cccc(-c2nnc(-c3ccccc3)o2)c1	–
c1ccc(CCc2nc(-c3ccccn3)no2)cc1	–
Nc1nc2ccccc2n1/N=C/c1ccc(Br)cc1	–
CCOC(=O)Cc1cn2c(=O)cc(CSCC(=O)Nc3ccc(C)c(C)c3)nc2s1	–
O=C(NC1=NCCS1)C1COc2ccccc2O1 (stereo not drawn)	66
Cc1nnc(NC(=O)c2ccc(S(=O)(=O)N(C)Cc3ccccc3)cc2)o1	–
O=S(=O)(CCN1CCN(C(c2ccccc2)c2ccccc2)CC1)C(F)(F)F	–
Cc1ccc2nc(-c3ccccc3)cn2c1	89.2
CCOC(=O)C1CCCN(C(=O)C2CCN(S(=O)(=O)c3cnc[nH]3)CC2)C1 (stereo not drawn)	–
COc1cc2c(cc1NC(=O)CSc1nnnn1-c1ccccc1)oc1ccccc12	84
CCNc1nc2c(c(=O)n(C)c(=O)n2C)n1Cc1ccc(Cl)cc1	54.0
SMILES	SF-1 inh
CCn1c(SCC(=O)Nc2nc(-c3ccc(C)cc3)cs2)nnc1-c1ccccc1O	–
Cc1onc(-c2ccccc2)c1C(=O)Nc1cccc(C#N)c1	–
COc1ccc(NC(=O)C2CCN(c3nc(C)nc4c3CCC4)CC2)cc1	–
CCC(Sc1ccccn1)C(=O)Nc1nnc(C)s1 (stereo not drawn)	–
C#CC(C)(C)NC(=O)c1ccccc1OC	–
O=C(c1ccccc1)C(CCC(CN1CCOCC1)C(=O)c1ccccc1)CN1CCOCC1 (stereo not drawn)	74
CCc1ccccc1N(CC(=O)NCc1ccco1)C(=O)c1snc(C(N)=O)c1N	–
COCCN(CC(=O)NCc1ccccc1)C(=O)CCC(=O)Nc1nccs1	–
C=CCOC(=O)c1sc(NC(=O)c2ccco2)nc1C	–
O=C(O)c1ccc2c(c1)C(=O)N(Cc1ccccc1)C2=O	–
CCOC(=O)c1sc2ncn(CC(=O)N(CC)CC)c(=O)c2c1C	–
Cc1nn(-c2nc3ccccc3s2)c(N)c1Sc1ccc(F)cc1	–
COc1ccc(C2=NOC(C(=O)NCCCN3CCOCC3)C2)cc1 (stereo not drawn)	–
O=S(=O)(N1CCCCCC1)N1CCN(S(=O)(=O)N2CCOCC2)CC1	–
CCn1c2ccccc2c2cc(NC(=O)CSc3nnnn3-c3ccccc3)ccc21	70
CC(NC(=O)c1ccco1)C(=O)OCc1cccc(Cl)c1 (stereo not drawn)	–
O=C(CSc1nnc(-c2cccnc2)n1Cc1ccco1)Nc1nc(-c2ccc(F)cc2)cs1	–
CCc1nn2cc(-c3ccccc3)nc2s1	69.0
Cc1cccc(NC(=O)c2oc3c(c2C)C(=O)CC(C)(C)C3)n1	–
CC1CCN(C(=O)CN2C(=O)C(=O)c3ccccc32)CC1	–
COCCN(CCOC)S(=O)(=O)c1ccc(C(=O)Nc2nc(-c3ccncc3)cs2)cc1	–
COc1cc2c(C#N)c(N3CCN(c4ccccc4OC)CC3)nc(N)c2c(N)n1	72.6
CC1N/C(=C\C(=O)c2ccccc2)N(O)C1(C)C (stereo not drawn)	–
COc1ccc(-c2onc(C)c2-c2ccc(C(=O)OC(C)C)o2)c(O)c1	–
COc1ccc(S(=O)(=O)N(CC(=O)N2CCN(C)CC2)c2ccc(C)cc2)cc1OC	–
SMILES	SF-1 inh
C(=N\n1cnnc1SCc1ccccc1)/c1ccco1	–
O=C(Cn1cnc2sc(-c3ccccc3)cc2c1=O)NCc1ccco1	–
Cc1c(NC(=O)c2cc(=O)[nH]c(=O)[nH]2)c(=O)n(-c2ccccc2)n1C	–
Cc1ccccc1Cn1c2ccccc2c2cn[nH]c(=O)c21	–
CCOC(=O)C1CCN(C(=O)CC(NS(=O)(=O)c2ccc(OC)cc2)C(C)C)CC1 (stereo not drawn)	–
Cc1cc(C)n(-c2nc(NC(C)(C)C)nc(NC(C)(C)C)n2)n1	53
CSCc1nnc(NC(=O)c2ccc(S(=O)(=O)N(CC(C)C)CC(C)C)cc2)o1	48
CCC(OC(=O)CCc1nc2ccccc2[nH]c1=O)C(=O)c1ccccc1 (stereo not drawn)	–
Cc1ccc(-n2cc(-c3ccccc3)[nH]c2=O)cc1F	–
COc1ccc(CNC(=O)c2cccc(N3CCCC3=O)c2)cc1	–
CCOC(=O)N1CCC(NC(=O)c2cccc3c2C(=O)N(CCOC)C3)CC1	–
O=C(OC(C(=O)NCc1cccs1)c1ccccc1Cl)c1ccco1 (stereo not drawn)	–
